# Values joined by “and” are separate entries in the source; they are usually repeats but may differ in a detail not shown here. Identical values can stand only once. Compounds without any hit were thinned out: in the full panel of roughly 83,000, 20% have a hit.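 For each line, cells grew in 96-well plates with the test compound present at a single concentration for 48 hours.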 Active and inactive are the calls of the source. Rule for the calls: active = growth percent below 10; inactive = the rest.
# System: MDA-MB-468 breast
# Experiment: NCI-60 one-dose screen, 48 h (100 = growth as untreated, 0 = no growth, -100 = all killed)
# Details: 10 µM unless noted
row,Structure (SMILES),growth
1,C=CCCC(=O)N1C=CC(=O)[C@H](O)[C@@H]1/C=C/c1ccccc1,4.99% [100 µM] (active)
2,CCCOC(=O)Nc1nc2ccc(SCC)cc2s1,46.2% (inactive)
3,CCN(CC)c1ccc(/C=C/C2=[N+](C)c3ccccc3C2(C)C)c(C)c1,-9.14% (active)
4,CCOC(=O)C1CCN(S(=O)(=O)/N=C2/NC(=O)NC2=C(Cl)Cl)CC1,-22.2% (active)
5,Cc1nc2sccn2c1-c1csc(Nc2ccccc2Cl)n1,19% (inactive)
6,CC(C)(C)c1ccc(O)c(CNC2CCCCC2)c1,87% (inactive) and 87.7% (inactive)
7,c1ccc2cc(C[n+]3ccn(CCCCCCn4cc[n+](Cc5ccc6ccccc6c5)c4)c3)ccc2c1,10.1% (inactive)
8,CN(C)C1=NCCN1,108% (inactive)
9,CC1CCc2c(sc3nc(SCC(=O)N/N=C/c4ccc(Cl)cc4)n(-c4ccccc4)c(=O)c23)C1 (stereo not given),85.6% (inactive)
10,CCN(CC)CCc1nc(-c2ccccc2)no1,-1.63% (active) and 78.5% (inactive)
11,COc1ccc(N/N=C/c2cn(-c3ccc(C(=O)O)cc3)nc2-c2cc3ccccc3oc2=O)cc1,107% (inactive)
12,Nc1c(C(=O)Nc2cccc3ccccc23)sc2nc3c(cc12)CCCCCC3,30.7% (inactive)
13,Cc1cc2nc(C(Cl)Cl)nc(-c3ccc(S(=O)(=O)N(C)C)cc3)n2n1,-20.2% (active)
14,COc1cc(NC(=O)COc2ccccc2)c(C(N)=O)cc1OC,17.7% (inactive)
15,COc1cc(/C=C/C(=O)/C=C(/C=C/c2ccc(OC(C)=O)c(OC)c2)OB(F)F)ccc1OC(C)=O,48.8% (inactive)

# — PubChem BioAssay (NCI)
